Screening results from PubChem BioAssay.
PP5 inh – blocks human protein phosphatase 5 activity; purified PP5c, OMFP substrate fluorescence; inhibition, % at 6.7 µM; 320,000 compounds, 0.18% hits;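 active means inhibition above the campaign's mean inhibition across all tested compounds plus 3 SD, cut at about 9.5% in these data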;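 further: 0% = DMSO only and 100% = 100 µM cantharidin control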
PP1 inh – blocks human PP1-alpha phosphatase, a PP5 counter-screen; P62136; purified PP1alpha, OMFP fluorescence; inhibition, % at 6.7 µM; 320,000 compounds, 0.9% hits; AID 2235;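 active means inhibition above the mean inhibition of all tested compounds plus 3 SD, computed separately for each screening campaign, cut at about 15% in these data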
IDE act – activators of human insulin-degrading enzyme in cells; P14735; HEK cells, FAbeta-B cleavage, fluorescence polarization; 0% vehicle, 100% cell-free pure enzyme wells; activation, % at 5.96 µM; 340,000 compounds, 0.073% hits;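 active means activation above the mean of all tested compounds plus 3 SD, set per screening campaign, cut at about 17% in these data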
Target sequence (P14735 whole entry, looked up): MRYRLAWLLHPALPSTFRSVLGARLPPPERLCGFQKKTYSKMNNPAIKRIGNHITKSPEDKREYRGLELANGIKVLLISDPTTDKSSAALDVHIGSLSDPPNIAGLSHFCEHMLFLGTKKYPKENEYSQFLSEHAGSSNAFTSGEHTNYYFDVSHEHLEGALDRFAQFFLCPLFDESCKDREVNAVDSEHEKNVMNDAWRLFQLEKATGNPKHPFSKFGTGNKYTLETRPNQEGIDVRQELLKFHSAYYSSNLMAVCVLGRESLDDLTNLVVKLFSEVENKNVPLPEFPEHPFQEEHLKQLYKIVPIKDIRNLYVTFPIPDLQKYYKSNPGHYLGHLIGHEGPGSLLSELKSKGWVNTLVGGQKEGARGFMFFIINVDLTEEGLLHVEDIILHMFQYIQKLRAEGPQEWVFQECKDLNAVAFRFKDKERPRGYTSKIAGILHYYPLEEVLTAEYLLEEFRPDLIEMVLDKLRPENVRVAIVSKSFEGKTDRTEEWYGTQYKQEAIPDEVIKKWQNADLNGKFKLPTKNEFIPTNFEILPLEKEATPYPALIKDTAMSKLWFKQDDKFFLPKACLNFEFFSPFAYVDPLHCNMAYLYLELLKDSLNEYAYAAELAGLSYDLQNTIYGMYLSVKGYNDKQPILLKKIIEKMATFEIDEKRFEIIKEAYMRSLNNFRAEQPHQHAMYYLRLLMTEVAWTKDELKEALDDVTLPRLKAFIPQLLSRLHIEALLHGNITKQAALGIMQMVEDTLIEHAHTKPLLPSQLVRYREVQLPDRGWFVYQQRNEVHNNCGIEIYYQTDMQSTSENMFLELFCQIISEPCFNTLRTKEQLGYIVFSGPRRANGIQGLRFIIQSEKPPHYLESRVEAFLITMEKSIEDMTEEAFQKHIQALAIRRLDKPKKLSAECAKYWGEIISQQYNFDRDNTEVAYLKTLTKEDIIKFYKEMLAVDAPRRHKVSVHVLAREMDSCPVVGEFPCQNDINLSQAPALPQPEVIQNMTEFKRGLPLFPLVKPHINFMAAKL
IDE inh – inhibits human insulin-degrading enzyme in HEK cells | AID 434962 | 320,000 compounds, 0.41% hits | FAbetaB cleavage, fluorescence polarization | P14735 | inhibition, % at 5.59 µM;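 active means percent inhibition above the average of all tested compounds plus 3 SD, set per screening campaign, cut at about 16% in these data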;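 further: IDE supplied by intact live HEK cells; FP after avidin binding of uncleaved biotin substrate so inhibition keeps polarization high; 0% = DMSO wells and 100% = 60 µM reference IDE inhibitor Ii1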
SKKanGAS inh – blocks kanamycin growth of S. pyogenes SKKanGAS strain; BacTiter-Glo, 6 h; inhibition, % at 7.5 µM; 300,000 compounds, 1.3% hits; AID 1662;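 active means mean replicate score, as percent of positive control median, at least 50; inconclusive means mean below 50 but one replicate at or above 50; inactive means mean and every replicate below 50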;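 further: strain carries kanamycin resistance gene driven by streptokinase promoter and grows in 40 µg/ml kanamycin; loss of luminescence reflects streptokinase promoter inhibition or plain growth inhibition; 0% = median of DMSO wells and 100% = positive control at its reference dose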
Granule exo inh – blocks lytic granule exocytosis; TALL-104 LAMP-1 surface exposure, flow cytometry; cells stimulated with thapsigargin and PMA; inhibition, % at 10 µM; 360,000 compounds, 0.66% hits;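 active means inhibition above about 55%, limit read from the data; inconclusive means no clear call, values can overlap the other calls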
Active calls of the source: *; ! = not confirmed by another sample. Shown are actives, neighbours in structure and some others; about 2.8% of the full set was active somewhere.

For O=C(Cn1ncc2c3ccccc3n(Cc3ccc(Cl)cc3)c2c1=O)NCCCN1CCCC1=O the results were PP5 inh 1, PP1 inh 2, IDE act 4, IDE inh 6, SKKanGAS inh 13 and Granule exo inh 0.
For Cc1[nH]c2ccccc2c1/C=N/NC(=O)C1CC1(c1ccccc1)c1ccccc1 (centres undefined) the results were PP5 inh 5, PP1 inh 2, IDE act 5, IDE inh 5, SKKanGAS inh 55* and Granule exo inh 3.
For Cc1ccc(C)n1-c1ccc(C(=O)/C=C/N(C)C)cc1 the results were PP5 inh 3, PP1 inh 16*, IDE act 7, IDE inh 3, SKKanGAS inh 0 and Granule exo inh 0.
`CN(C)c1ccc(C(=O)c2ccc(O)cc2O)cc1` gave PP5 inh -1, PP1 inh 2, IDE act 0, IDE inh 10, SKKanGAS inh -1 and Granule exo inh -3.
`COc1ccc(C(=O)CSc2nc(-c3ccccn3)nc(C)c2Cl)cc1` gave PP5 inh -1, PP1 inh 15, IDE act 8, IDE inh 3, SKKanGAS inh 88* and Granule exo inh -2.
Cc1cccc(C(=O)NC(=S)NNC(=O)Cc2ccccc2)c1 was read as PP5 inh -3, PP1 inh 2, IDE act -6, IDE inh 3, SKKanGAS inh 20 and Granule exo inh -5.
`O=C(NCc1nc(-c2ccc(C(F)(F)F)cc2)no1)Nc1cc(Cl)cc(Cl)c1` gave PP5 inh 4, PP1 inh -3, IDE act -2, IDE inh 5, SKKanGAS inh 109* and Granule exo inh 1.
For CC(c1ccccc1)n1cnc2ccccc2c1=O (centres undefined) the results were PP5 inh 0, PP1 inh -3, IDE act -1, IDE inh 1, SKKanGAS inh -1 and Granule exo inh -4.
`COc1cccc(NC(=O)COC(=O)CNC(=O)C2CCCCC2)c1` gave PP5 inh 0, PP1 inh -1, IDE act 1, IDE inh 0 and Granule exo inh 0.
For COC(=O)C1=C(C)NC(=O)/C1=C\c1cc(C)n(-c2cccc(C)c2)c1C the results were PP5 inh 4, PP1 inh 1, IDE act 3, IDE inh 0, SKKanGAS inh 11 and Granule exo inh -5.
For CCc1ccccc1NC(=O)CN(C)C(=O)CSc1nn(-c2ccc(F)cc2)c(=S)s1 the results were PP5 inh 1, PP1 inh -3, IDE act 3, IDE inh -2, SKKanGAS inh -5 and Granule exo inh -4.
For CC(=O)c1cccc(NC(=O)C2(C)Cc3c(-c4cccc(C(F)(F)F)c4)ccnc3O2)c1 (centres undefined) the results were Granule exo inh 0.
Screening S=c1[nH]nc(-c2cc(-c3ccccc3)n[nH]2)n1/N=C/C(Br)=C/c1ccccc1 returned PP5 inh 2, PP1 inh 10, IDE inh 0, SKKanGAS inh 18 and Granule exo inh 63*.
For COc1ccc(CCn2c(O)cc3nn(-c4nc5ccccc5s4)c(=O)c-3c2C)cc1 the results were PP5 inh 0, PP1 inh 17*, IDE act -2, IDE inh -2, SKKanGAS inh 22 and Granule exo inh -4.
`COCCn1c(SCC(=O)Nc2ccc(NC(=O)c3ccco3)c(OC)c2)nc2ccccc2c1=O` gave PP5 inh 2, PP1 inh 3, IDE act -1, IDE inh 4, SKKanGAS inh 2 and Granule exo inh 94*.
`COC(=O)C[C@@H]1CC[C@@H](NC(C)=O)[C@@H](CO)O1` gave Granule exo inh -2.
For OC(COCc1ccccc1)CN1CCN(Cc2ccc3c(c2)OCO3)CC1 (centres undefined) the results were PP5 inh 1, PP1 inh -2, IDE act -1, IDE inh 0, SKKanGAS inh 3 and Granule exo inh 4.
For COc1cccc(N=Nc2c(=O)[nH]n3c(=O)cc(C)[nH]c23)c1 the results were PP5 inh 3, PP1 inh 5, IDE act 5, IDE inh 1, SKKanGAS inh 13 and Granule exo inh -4.
Screening CC1CN(S(=O)(=O)c2ccc(CN3C(=O)c4cccnc4C3=O)s2)c2ccccc2O1 (centres undefined) returned PP5 inh -5, PP1 inh -7, IDE act 3, IDE inh -3, SKKanGAS inh -6 and Granule exo inh 0.
Screening CC(=Cc1ccccc1)C=C1SC(=S)N(CCCC(=O)Nc2ccc(C(=O)O)c(O)c2)C1=O returned Granule exo inh 3.
`Cc1cc(C)c(C#N)c(N2CCN(c3ccccc3F)CC2)n1` gave PP5 inh 2, PP1 inh 5, IDE act 6, IDE inh 1, SKKanGAS inh 50* and Granule exo inh 38.
Screening NNC(=O)/C(=N/Nc1ccccc1)S(=O)(=O)c1ccc(Cl)cc1 returned PP5 inh 4, PP1 inh 8, IDE act 7, IDE inh -5, SKKanGAS inh 74* and Granule exo inh 1.
Screening O=C(NS(=O)(=O)Nc1ccccc1)C1=C(N2CCCC2)COC1=O returned IDE act 34*, IDE inh 0 and Granule exo inh -2.
`Cc1ccc(OCC(=O)NNC(=O)C2CCN(c3ncnc4sc(C)c(C)c34)CC2)cc1` gave PP5 inh 3, PP1 inh -5, IDE act -9, IDE inh 13, SKKanGAS inh 10 and Granule exo inh 2.
For CC(=O)Nc1cccc(-c2ccnc3c2CC(C(=O)NCc2ccc(N(C)C)cc2)O3)c1 (centres undefined) the results were Granule exo inh -2.
Screening COC(=O)c1[nH]c2ccc(C)cc2c1NC(=O)CN1CCCc2ccccc21 returned PP5 inh 3, PP1 inh 17*, IDE act 0, IDE inh 3, SKKanGAS inh 18 and Granule exo inh -4.
Screening N[C@@H](Cc1ccc(O)c(O)c1)C(=O)O returned IDE act 3 and Granule exo inh -5.
`CCCCCCCCCc1nc2sc3c(c2c(=O)n1NC(=O)c1ccc([N+](=O)[O-])cc1)CC(C)(C)OC3` gave PP5 inh 2, PP1 inh 3, IDE act -2, IDE inh -3, SKKanGAS inh 64* and Granule exo inh -2.
Cc1cc2oc(=O)cc(CN3CCCCC3C)c2cc1C (centres undefined) was read as PP5 inh -7, PP1 inh -3, IDE act 4, IDE inh 5, SKKanGAS inh 6 and Granule exo inh -14.
For Cc1cc(O)c(C(=O)/C=C/c2ccc(Cl)cc2)c(=O)o1 the results were PP5 inh -9, PP1 inh 17*, IDE act -2, IDE inh 4, SKKanGAS inh 20 and Granule exo inh -10.
For Cc1c(O)cccc1C(=O)N[C@@H](CSc1ccccc1)[C@H](O)CN1C[C@H]2CCCC[C@H]2C[C@H]1C(=O)NC(C)(C)C the results were PP5 inh 3, PP1 inh 17*!, IDE act -1, IDE inh -3, SKKanGAS inh 9 and Granule exo inh 4.
